# Inconclusive results are not listed. A structure can be active in one record and inactive in another. A number with no mark means an inactive call. Active and inactive are the calls of the source. Calls follow the shape of the dose curve; as a rule, active = well fitted inhibition curve with a large enough effect; inconclusive = small, poorly fitted or top-dose-only effect; inactive = flat fitted curve, though single readings scatter.
# Experiments:
# CRL-7250 = normal cell line; test: Cytotoxic Profiling of Annotated Libraries Using Quantitative High-Throughput Screening (AID 1296008); settings: Five cell lines viability, CellTiter-Glo ATP luminescence, 48-72 h; max response: active compounds read low
# Procedure, shortened: (§1)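 Compounds were pin-transferred onto cells and incubated 48 or 72 hr at 37 degree Celsius, 95% humidity. CellTiter-Glo was added, plates sat 10 min at room temperature, then ATP-coupled luminescence was imaged as the viability read-out.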
# HaCat [1] = test: as above; settings: Five cell lines viability, CellTiter-Glo ATP luminescence, 48-72 h; max response: active compounds read low
# Procedure, shortened: as §1
# KB-3-1 = test: as above; settings: Five cell lines viability, CellTiter-Glo ATP luminescence, 48-72 h; max response: active compounds read low
# Procedure, shortened: as §1
# NIH3T3 = test: as above; settings: Five cell lines viability, CellTiter-Glo ATP luminescence, 48-72 h; max response: active compounds read low
# Procedure, shortened: as §1
# HACAT [2] = test: qHTS assay to identify novel small-molecules to repurpose for Merkel cell carcinoma treatment (AID 1296009); settings: MCC and control cell lines, CellTiter-Glo viability, 72 h; at 44.8 µM (top of the series) unless noted
# Procedure, shortened: (§2)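 Cells exposed to NPC (8-point) and MIPE (11-point) compound dilutions for 72 hr at 37 degree celsius; viability read by CellTiter-Glo luminescence, normalized to no-cell and DMSO in-plate controls.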
# MCC-13 = test: as above; settings: MCC and control cell lines, CellTiter-Glo viability, 72 h; series mostly up to 46 µM
# Procedure, shortened: as §2
# MCC-26 = test: as above; settings: MCC and control cell lines, CellTiter-Glo viability, 72 h; series mostly up to 46 µM
# Procedure, shortened: as §2
# HEK293 = test: Cytotoxic Profiling of Annotated Libraries Using Quantitative High-Throughput Screening (AID 1296008); settings: Five cell lines viability, CellTiter-Glo ATP luminescence, 48-72 h; max response: active compounds read low
# Procedure, shortened: as §1
# HEK293T = test: qHTS assay to identify novel small-molecules to repurpose for Merkel cell carcinoma treatment (AID 1296009); settings: MCC and control cell lines, CellTiter-Glo viability, 72 h; series mostly up to 44.8 µM
# Procedure, shortened: as §2
# % is scaled to controls: 0 for no effect and ±100 for the full control effect; potency is read from the fitted curve at half-maximal effect.
# Also: nearly all actives have a fitted effect of over 60% in size.
compound,measurement,setting,value
OCCN1C[C@H](O)[C@@H](O)[C@H](O)[C@@H]1CO,max response,CRL-7250,-0.792%
same,outcome,HaCat [1],inactive
same,outcome,KB-3-1,inactive
same,max response,NIH3T3,-2.06%
same,outcome,HACAT [2],inactive
same,Potency,MCC-13,inactive
same,Potency,MCC-26,inactive
Cn1cc(C[C@@H](N)C(=O)O)c2ccccc21,Potency,CRL-7250,5.75 µM (active)
same,outcome,HaCat [1],inactive
same,max response,KB-3-1,4.82%
same,max response,NIH3T3,-2.88%
same,outcome,HACAT [2],inactive [at 17.4 µM]
same,Potency,MCC-13,inactive
same,Potency,MCC-26,inactive
CCS(=O)(=O)Nc1ccc2[nH]c(O)c(C(=Nc3ccc(CN4CCCCC4)cc3)c3ccccc3)c2c1,Potency,CRL-7250,1.32 µM (active)
same,Potency,HEK293,0.743 µM (active)
same,Potency,KB-3-1,9.35 µM (active)
same,Potency,NIH3T3,0.264 µM (active)
same,Potency,MCC-13,5.26 µM (active)
same,Potency,MCC-26,1.48 µM (active)
Nc1ccc(C(=O)Nc2cccc(-c3nc(N4CCOCC4)c4oc5ncccc5c4n3)c2)cn1,outcome,CRL-7250,inactive
same,max response,HaCat [1],-11.9%
same,Potency,KB-3-1,20.6 µM (active)
same,outcome,KB-3-1,inactive
same,Potency,NIH3T3,2.31 µM (active)
same,Potency,MCC-13,inactive
same,Potency,MCC-26,inactive
CC(C)c1cnn2c(NCc3ccccc3)cc(NCCCCCCN)nc12,outcome,CRL-7250,inactive
same,outcome,HaCat [1],inactive
same,max response,KB-3-1,3.97%
same,max response,NIH3T3,0.624%
same,outcome,HACAT [2],inactive
same,Potency,MCC-13,inactive
same,Potency,MCC-26,inactive
CCN(CC)Cc1ccc2cc(COC(=O)Nc3ccc(C(=O)NO)cc3)ccc2c1,Potency,CRL-7250,7.43 µM (active)
same,Potency,HaCat [1],1.3 µM (active)
same,Potency,KB-3-1,1.16 µM (active)
same,Potency,NIH3T3,2.31 µM (active)
CCN(CC)CCNC(=O)c1c(C)[nH]c(C=C2C(=O)Nc3ccc(F)cc32)c1C,Potency,CRL-7250,0.34 µM (active)
same,Potency,HEK293,0.27 µM (active)
same,Potency,KB-3-1,2.15 µM (active)
same,Potency,MCC-13,42.9 µM (active)
same,Potency,MCC-26,38.2 µM (active)
COC(=O)C1C2CC3c4[nH]c5cc(OC)ccc5c4CCN3CC2CC(OC(=O)c2cc(OC)c(OC)c(OC)c2)C1OC (stereo unspecified),max response,CRL-7250,-19.7%
same,outcome,HaCat [1],inactive
same,max response,KB-3-1,3.89%
same,max response,NIH3T3,-9.23%
same,outcome,HACAT [2],inactive
same,Potency,MCC-13,inactive
same,Potency,MCC-26,inactive
N=c1ccn2c(n1)O[C@H]1[C@@H](O)[C@@H](CO)O[C@H]12,max response,CRL-7250,-13.3%
same,Potency,HEK293,4.18 µM (active)
same,max response,KB-3-1,-23.9%
same,Potency,NIH3T3,3.32 µM (active)
same,Potency,MCC-26,inactive
COc1cc(OC)cc(-c2ccc3ncc4ccc(=O)n(-c5ccc(N6CCNCC6)c(C(F)(F)F)c5)c4c3c2)c1,Potency,CRL-7250,10.5 µM (active)
same,Potency,HEK293,3.72 µM (active)
same,Potency,NIH3T3,14.8 µM (active)
C[C@@H]1CC[C@@]2(OC1)OC1CC3C4CC=C5CC(O)CCC5(C)C4CCC3(C)C1[C@@H]2C (stereo partly specified),max response,CRL-7250,-6.42%
same,Potency,HEK293,10.5 µM (active)
same,max response,KB-3-1,-6.71%
same,max response,NIH3T3,-12.1%
same,Potency,MCC-13,inactive
same,Potency,MCC-26,inactive
CC(=CC(=O)Nc1ccccc1C(=O)O)c1ccc2ccccc2c1,max response,CRL-7250,-3.34%
same,outcome,HaCat [1],inactive
same,max response,KB-3-1,-21%
same,max response,NIH3T3,-22.4%
same,outcome,HACAT [2],inactive
same,Potency,MCC-13,inactive
same,Potency,MCC-26,inactive
CCCCC(=O)O[C@]1(C(=O)CO)[C@@H](C)C[C@H]2[C@@H]3CCC4=CC(=O)C=C[C@]4(C)[C@@]3(F)[C@@H](O)C[C@@]21C,outcome,CRL-7250,inactive
same,max response,HEK293,3.05%
same,outcome,KB-3-1,inactive
same,max response,NIH3T3,-1.65%
same,Potency,MCC-13,inactive
same,Potency,MCC-26,inactive
N[C@H]1CN(c2c(F)cc3c(=O)c(C(=O)O)cn(C4C[C@@H]4F)c3c2Cl)CC12CC2 (stereo partly specified),max response,CRL-7250,-23.8%
same,max response,HEK293,-9.37%
same,max response,KB-3-1,-14.1%
same,outcome,NIH3T3,inactive
same,Potency,MCC-13,inactive
same,Potency,MCC-26,inactive
CCCCCCCN(CC)CCCC(O)c1ccc(NS(C)(=O)=O)cc1 (stereo unspecified),max response,CRL-7250,0.839%
same,outcome,HaCat [1],inactive
same,max response,KB-3-1,-6.17%
same,max response,NIH3T3,-1.95%
same,outcome,HACAT [2],inactive
same,Potency,MCC-13,inactive
same,Potency,MCC-26,inactive
OC[C@H]1OC(O)C[C@@H](O)[C@H]1O (stereo partly specified),outcome,CRL-7250,inactive
same,outcome,HaCat [1],inactive
same,max response,KB-3-1,2.18%
same,outcome,NIH3T3,inactive
same,outcome,HACAT [2],inactive
same,Potency,HEK293T,inactive
same,Potency,MCC-13,inactive
same,Potency,MCC-26,inactive
COC(=O)[C@@H]1[C@H]2C[C@@H]3c4[nH]c5ccccc5c4CCN3C[C@@H]2CC[C@@H]1O,outcome,CRL-7250,inactive
same,outcome,HaCat [1],inactive
same,max response,KB-3-1,1.87%
same,max response,NIH3T3,-9.61%
same,outcome,HACAT [2],inactive
same,Potency,HEK293T,inactive
same,Potency,MCC-13,inactive
same,Potency,MCC-26,inactive
